Where “and” joins values, the source holds several entries; their conditions need not be identical. Identical values can stand only once. Screen size: about 5,500 compounds; about 2,000 (36%) were called active. Another 18% or so got no clear call; they are omitted. Rule as the data show it: active = normalized growth mostly below about 0.91 (no sharp cut-off); inconclusive = no clear call, values can overlap the other calls; inactive = mostly above about 0.92. The list shows a part of the results.
Assay: chemical genetic growth profiling, strain panel (AID 1159580);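 also: tested at 20 µM; growth read once vehicle control cultures reached saturation at 30 °C; 1 = growth at the plate median or of vehicle wells; lower values mean less growth of the strain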
Conditions: S. cerevisiae deletion strains, growth OD

Measured: normalized growth

O=C(O[C@@H]1Cc2c(O)cc(O)cc2O[C@@H]1c1ccc(O)c(O)c1)c1cc(O)c(O)c(O)c1
inactive: locus YAL021C, strain ccr4, stronger effect = lower value 0.925 | locus YAL026C, strain drs2, stronger effect = lower value 0.923 | locus YAL030W, strain snc1, stronger effect = lower value 1.01 | locus YBL061C, strain skt5, stronger effect = lower value 0.955 | locus YBR009C, strain hhf1, stronger effect = lower value 0.973 | locus YBR021W, strain FUR4, stronger effect = lower value 0.999 | locus YBR171W, strain sec66, stronger effect = lower value 1.04 | locus YBR229C, strain ROT2, stronger effect = lower value 0.987 | locus YBR279W, strain paf1, stronger effect = lower value 0.986 | locus YCL011C, strain gbp2, stronger effect = lower value 0.961 | locus YCL016C, strain dcc1, stronger effect = lower value 0.966 | locus YCL029C, strain bik1, stronger effect = lower value 0.975 | locus YCL061C, strain MRC1, stronger effect = lower value 0.986 | locus YCL069W, strain vba3, stronger effect = lower value 1 | locus YCR088W, strain abp1, stronger effect = lower value 1.03 | locus YDL005C, strain med2, stronger effect = lower value 1.04 | locus YDL040C, strain nat1, stronger effect = lower value 1.03 | locus YDL074C, strain BRE1, stronger effect = lower value 0.854 | locus YDL101C, strain DUN1, stronger effect = lower value 0.939 | locus YDL185W, strain tfp1, stronger effect = lower value 1.01 | locus YDL192W, strain arf1, stronger effect = lower value 0.993 | locus YDR001C, strain nth1, stronger effect = lower value 1.02 | locus YDR101C, strain arx1, stronger effect = lower value 1.01 | locus YDR137W, strain rgp1, stronger effect = lower value 0.975 | locus YDR150W, strain NUM1, stronger effect = lower value 0.961 | locus YDR159W, strain sac3, stronger effect = lower value 1.12 | locus YDR195W, strain ref2 1.1 | locus YDR297W, strain sur2, stronger effect = lower value 0.966 | locus YDR318W, strain mcm21, stronger effect = lower value 1.02 | locus YDR334W, strain swr1, stronger effect = lower value 0.935 | locus YDR335W, strain msn5, stronger effect = lower value 0.981 | locus YDR388W, stronger effect = lower value 1.01 | locus YDR392W, strain spt3, stronger effect = lower value 1.01 | locus YDR502C, strain sam2, stronger effect = lower value 1.02 | locus YEL003W, strain gim4, stronger effect = lower value 0.981 | locus YEL037C, strain rad23, stronger effect = lower value 0.984 | locus YEL061C, strain CIN8 (second series), stronger effect = lower value 1.03 | locus YEL061C, strain CIN8, stronger effect = lower value 0.947 | locus YER016W, strain bim1, stronger effect = lower value 1.03 | locus YER110C, stronger effect = lower value 1.03 | locus YER111C, strain swi4, stronger effect = lower value 0.986 | locus YER155C, strain BEM2 (second series), stronger effect = lower value 1.01 | locus YER155C, strain BEM2, stronger effect = lower value 1.04 | locus YER167W, strain BCK2, stronger effect = lower value 0.995 | locus YFR010W, strain ubp6, stronger effect = lower value 0.961 | locus YGL078C, strain dbp3, stronger effect = lower value 1.03 | locus YGL086W, strain mad1, stronger effect = lower value 0.954 | locus YGL167C, strain pmr1, stronger effect = lower value 1.02 | locus YGL227W, strain vid30, stronger effect = lower value 1.05 | locus YGL240W, strain doc1, stronger effect = lower value 1.04 | locus YGL248W, strain PDE1, stronger effect = lower value 0.941 | locus YGL253W, strain hxk2, stronger effect = lower value 0.979 | locus YGR135W, strain pre9, stronger effect = lower value 1.02 | locus YGR252W, strain gcn5, stronger effect = lower value 1.01 | locus YHR013C, strain ard1, stronger effect = lower value 0.852 | locus YHR030C, strain SLT2, stronger effect = lower value 0.965 and 0.994 | locus YHR079C, strain IRE1 (second series), stronger effect = lower value 1.02 | locus YHR079C, strain IRE1, stronger effect = lower value 0.996 | locus YHR094C, strain hxt1, stronger effect = lower value 1.03 | locus YHR129C, strain ARP1, stronger effect = lower value 0.931 | locus YHR200W, strain rpn10, stronger effect = lower value 1 | locus YIL125W, strain kgd1, stronger effect = lower value 1 | locus YIR030C, strain dcg1, stronger effect = lower value 1.04 | locus YJL092W, strain hpr5, stronger effect = lower value 1.04 | locus YJL095W, strain BCK1 (second series), stronger effect = lower value 0.997 | locus YJL095W, strain BCK1, stronger effect = lower value 0.898 and 0.984 | locus YJL115W, strain asf1, stronger effect = lower value 1.03 | locus YJL129C, strain trk1, stronger effect = lower value 1.06 | locus YJL134W, strain LCB3, stronger effect = lower value 0.98 | locus YJL154C, strain vps35, stronger effect = lower value 1.03 | locus YJL164C, strain tpk1, stronger effect = lower value 0.966 | locus YJL166W, strain qcr8, stronger effect = lower value 0.922 | locus YJL168C, strain set2, stronger effect = lower value 1.03 | locus YJL187C, strain SWE1, stronger effect = lower value 0.988
active: locus YBR023C, strain chs3, stronger effect = lower value 0.86 | locus YBR231C, strain swc5, stronger effect = lower value 0.817 | locus YDL035C, strain GPR1, stronger effect = lower value 0.853 | locus YDR069C, strain doa4, stronger effect = lower value 0.833 | locus YDR162C, strain NBP2, stronger effect = lower value 0.771 | locus YER015W, strain faa2, stronger effect = lower value 0.808 | locus YGL173C, strain kem1, stronger effect = lower value 0.848 | locus YHR027C, strain rpn1, stronger effect = lower value 0.699 | locus YHR142W, strain chs7, stronger effect = lower value 0.851 | locus YIL066C, strain RNR3, stronger effect = lower value 0.793 | locus YIL073C, strain SPO22, stronger effect = lower value 0.665 | locus YJL187C, strain SWE1 (second series), stronger effect = lower value 0.854
